Records with an inconclusive call do not appear. Calls of active or inactive are those of the source. Calls come from the whole dose curve; as a rule, active = well fitted inhibition curve with a large enough effect; inconclusive = small, poorly fitted or top-dose-only effect; inactive = flat fitted curve, though single readings scatter.
test system: CRL-7250; experiment: qHTS assay to identify novel small-molecules to repurpose for Merkel cell carcinoma treatment (AID 1296009); details: MCC and control cell lines, CellTiter-Glo viability, 72 h; at 44.8 µM (top of the series) unless noted; note: nearly all actives have a fitted effect of over 60% in size
In short: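 Cell viability, measured as CellTiter-Glo luminescence, was normalized between DMSO and no-cell wells. The cells had been exposed to 8- or 11-point compound dilutions for 72 hr at 37 degree celsius.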

Q: Which outcome does the source give for `O=C1CN(/N=C/c2ccc([N+](=O)[O-])o2)C(=O)N1` here?
A: inactive

Q: Which outcome does the source give for `CCOc1cc(CC(=O)N[C@@H](CC(C)C)c2ccccc2N2CCCCC2)ccc1C(=O)O` here?
A: inactive

Q: Which outcome does the source give for `NNC(=O)c1ccncc1` here?
A: inactive

Q: With `Cc1cccc(C)c1NC(=O)c1cc(S(N)(=O)=O)c(Cl)cc1O` as the molecule, how does the outcome read?
A: inactive

Q: Which outcome does the source give for `NCCCC[C@H](N[C@@H](CCc1ccccc1)C(=O)O)C(=O)N1CCC[C@H]1C(=O)O` here?
A: inactive

Q: Which outcome does the source give for `Nc1ccc(S(=O)(=O)Nc2ccccn2)cc1` here?
A: inactive

Q: For `CO[C@@]1(NC(=O)Cc2cccs2)C(=O)N2C(C(=O)O)=C(COC(N)=O)CS[C@@H]21`, which outcome is on record?
A: inactive

Q: With `CC(C)NCC(O)c1ccc(NS(C)(=O)=O)cc1` (configuration not stated) as the molecule, how does the outcome read?
A: inactive

Q: With `NC(=O)N1c2ccccc2C=Cc2ccccc21` as the molecule, how does the outcome read?
A: inactive

Q: Which outcome does the source give for `Cc1cc(CCCOc2c(C)cc(-c3noc(C(F)(F)F)n3)cc2C)on1` here?
A: inactive

Q: How did the outcome turn out when `c1ccc2sc(SN3CCOCC3)nc2c1` was run?
A: inactive

Q: For `COc1cc(O)cc(O)c1`, which outcome is on record?
A: inactive

Q: With `CCn1cc(C(=O)O)c(=O)c2cc(F)c(N3CCNC(C)C3)c(F)c21` (configuration not stated) as the molecule, how does the outcome read?
A: inactive

Q: For `CC[C@]12CCCN3CCc4c(n(c5ccccc45)[C@@](O)(C(=O)OC)C1)[C@@H]32`, which outcome is on record?
A: inactive

Q: For `CC(=O)CC(c1ccccc1)c1c(O)c2ccccc2oc1=O` (configuration not stated), which outcome is on record?
A: inactive

Q: Which outcome does the source give for `CCN(CC)CCNC(=O)c1ccc(N)cc1` here?
A: inactive

Q: With `Cc1cc(O)c2c(O)c3c(O)cccc3cc2c1` as the molecule, how does the outcome read?
A: inactive

Q: For `CC(C(=O)O)c1ccc2c(c1)[nH]c1ccc(Cl)cc12` (configuration not stated), which outcome is on record?
A: inactive

Q: With `CC(=O)OCC(=O)[C@@]1(OC(C)=O)[C@@H](C)C[C@H]2[C@@H]3C[C@H](F)C4=CC(=O)C=C[C@]4(C)[C@@]3(F)[C@@H](O)C[C@@]21C` as the molecule, how does the outcome read?
A: inactive

Q: With `OC[C@H]1O[C@@H]2O[C@H]3[C@H](O)[C@@H](O)[C@@H](O[C@H]4[C@H](O)[C@@H](O)[C@@H](O[C@H]5[C@H](O)[C@@H](O)[C@@H](O[C@H]6[C@H](O)[C@@H](O)[C@@H](O[C@H]7[C@H](O)[C@@H](O)[C@@H](O[C@H]8[C@H](O)[C@@H](O)[C@@H](O[C@H]1[C@H](O)[C@H]2O)O[C@@H]8CO)O[C@@H]7CO)O[C@@H]6CO)O[C@@H]5CO)O[C@@H]4CO)O[C@@H]3CO` as the molecule, how does the outcome read?
A: inactive

Q: How did the outcome turn out when `CCOC(=O)C1=C(C)NC(C)=C(C(=O)OC)C1c1cccc([N+](=O)[O-])c1` (configuration not stated) was run?
A: inactive

Q: `CC(C)OC(=O)OCOP(=O)(CO[C@H](C)Cn1cnc2c(N)ncnc21)OCOC(=O)OC(C)C` was tested. Which outcome did it give?
A: inactive

Q: How did the outcome turn out when `Oc1ccccc1-c1nnco1` was run?
A: inactive

Q: Which outcome does the source give for `COc1ccccc1OCC(O)CO` (configuration not stated) here?
A: inactive

Q: For `COc1ccc2c(c1)c(CC(=O)OC/C=C(\C)CC/C=C(\C)CCC=C(C)C)c(C)n2C(=O)c1ccc(Cl)cc1`, which outcome is on record?
A: inactive

Q: `COC(=O)[C@@H]1[C@H]2C[C@H]3c4[nH]c5ccccc5c4CCN3C[C@@H]2CC[C@@H]1O` was tested. Which outcome did it give?
A: inactive

Q: Which outcome does the source give for `CCCCCCCC/C=C/C(=O)O` here?
A: inactive

Q: For `N#CCC(=O)NN`, which outcome is on record?
A: inactive

Q: `CC(=O)N(CC(O)CO)c1c(I)c(C(=O)NCC(O)CO)c(I)c(C(=O)NCC(O)CO)c1I` (configuration not stated) was tested. Which outcome did it give?
A: inactive

Q: `C[C@]12C=CC(=O)C=C1CC[C@@H]1[C@@H]2C(=O)C[C@@]2(C)[C@H]1CC[C@]2(O)C(=O)CO` was tested. Which outcome did it give?
A: inactive [at 17.4 µM]

Q: For `CCOC(=O)O[C@]1(C(=O)OCCl)CC[C@H]2[C@@H]3CCC4=CC(=O)C=C[C@]4(C)[C@H]3[C@@H](O)C[C@@]21C`, which outcome is on record?
A: inactive

Q: Which outcome does the source give for `NC(=O)NC1NC(=O)NC1=O` (configuration not stated) here?
A: inactive

Q: `COCCCOc1ccnc(CS(=O)c2nc3ccccc3[nH]2)c1C` (configuration not stated) was tested. Which outcome did it give?
A: inactive

Q: For `CCN1CCN(C(=O)N[C@@H](C(=O)N[C@@H]2C(=O)N3[C@@H]2SC(C)(C)[C@H]3C(=O)O)c2ccccc2)C(=O)C1=O`, which outcome is on record?
A: inactive

Q: Which outcome does the source give for `Cc1cc(C(C#N)c2ccc(Cl)cc2)c(Cl)cc1NC(=O)c1cc(I)cc(I)c1O` (configuration not stated) here?
A: inactive

Q: `FC(F)(F)c1ccccc1-n1ccnc1` was tested. Which outcome did it give?
A: inactive

Q: For `CC(=O)OCC(=O)[C@@]1(O)[C@H](OC(C)=O)C[C@H]2[C@@H]3CCC4=CC(=O)C=C[C@]4(C)[C@@]3(F)[C@@H](O)C[C@@]21C`, which outcome is on record?
A: inactive
